Hits are enriched below; roughly 2.8% of the tested compounds scored in any of these assays.
Mcl-1 Bim block: disrupts Bim peptide binding to human Mcl-1. Q07820. Bead-based flow cytometry, Bim peptide-Mcl-1 binding. inhibition, % at 10 µM. actives 0.1% (n = 190,000). AID 1009; in the data active means inhibition above about 40%;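 further: 0% = no compound tracer wells and 100% = peptide blocker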
Target sequence (Q07820 whole entry, looked up): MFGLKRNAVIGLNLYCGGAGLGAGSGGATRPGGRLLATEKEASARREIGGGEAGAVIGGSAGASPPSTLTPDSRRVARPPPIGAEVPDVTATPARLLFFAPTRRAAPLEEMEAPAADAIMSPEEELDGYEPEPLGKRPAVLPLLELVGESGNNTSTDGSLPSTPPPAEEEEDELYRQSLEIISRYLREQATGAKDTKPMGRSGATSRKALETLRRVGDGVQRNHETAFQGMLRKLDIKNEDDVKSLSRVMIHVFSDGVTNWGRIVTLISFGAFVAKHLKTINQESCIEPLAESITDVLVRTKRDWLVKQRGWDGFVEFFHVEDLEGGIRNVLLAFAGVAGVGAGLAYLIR
Calpain2 inh: blocks pig calpain II enzyme activity; actives 0.37% (n = 220,000); purified calpain II, fluorogenic peptide substrate, 30 min; inhibition, % at 16 µM; AID 1236;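 active means inhibition above about 50%, limit read from the data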
TNF necrop inh: inhibitors of TNF-alpha induced necroptosis in Jurkat FADD-/- cells. Jurkat FADD-/- TNF necroptosis rescue, ATP luminescence, 24 h; 0 = TNF only, 100 = no-TNF cells. activation (protection from cell death), % at 10 µM. actives 0.068% (n = 220,000). AID 463075;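 active means activation, meaning protection from cell death, of at least 50% relative to plate controls; inactive means activation below 50%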;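 further: necroptosis triggered by 40 ng/mL TNF-alpha added together with compound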
Mcl1 Bid PPI: Mcl-1/Bid interaction inhibition. Q07820. TR-FRET Mcl-1/Bid-Dy647 peptide binding, 1536-well. inhibition, % at 21.7 µM. actives 0.97% (n = 220,000);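 active means compounds that cut the binding signal by more than half at the single screening dose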;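 further: His-tagged Mcl-1 with europium anti-His antibody binding Bid BH3 peptide; 0% = Mcl-1 plus peptide wells and 100% = peptide-only wells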
L929 necroptosis: L929 zVAD cell death inhibition; actives 0.38% (n = 220,000); viability rescue, % at 10 µM; L929 zVAD necroptosis rescue, ATP luminescence, 24 h; with zVAD 60 µM;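 active means activation, scaled between plate controls, above about 75%, limit read from the data; inactive means activation under that limit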;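 further: 0% = zVAD with DMSO and 100% = DMSO alone without zVAD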
Mcl1 Noxa PPI: disrupts binding of human Mcl-1 to Noxa peptide. Q07820. actives 1.5% (n = 220,000). inhibition, % at 21.7 µM. TR-FRET Mcl-1/Noxa peptide binding, 2 h. AID 1022;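 active means compounds that cut the protein-peptide binding signal by more than 50% relative to plate controls in a single-dose test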;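 further: His-tagged Mcl-1 with rhodamine Noxa BH3 peptide and terbium anti-His antibody; 0% = Mcl-1 plus Noxa peptide wells and 100% = peptide-only wells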
* = called active by the depositor; i = inactive; · = no result shown.

SMILES	Mcl-1 Bim block	Calpain2 inh	TNF necrop inh	Mcl1 Bid PPI	L929 necroptosis	Mcl1 Noxa PPI
O=C(COC(=O)c1ccc(Br)o1)Nc1ccc(S(=O)(=O)N2CCCC2)cc1	-4	-16	-1	60*	0	44
O=C(CN1CCN(C2CCCCC2)CC1)NCCC1=CCCCC1	3	-10	0	51*	1	33
CC(C)Cn1c(N)c(C(=O)COC(=O)/C=C/c2cccs2)c(=O)n(C)c1=O	·	53*	-2	-15	1	-19
O=C(O)CNC(=O)c1ccc(Sc2ccccc2)c([N+](=O)[O-])c1	0	-5	0	3	5	-10
O=C(O)C[C@@H]1C(=O)O[C@@H]2C(COC(=O)c3cc(O)c(O)c(O)c3)O[C@@H](OC(=O)c3cc(O)c(O)c(O)c3)[C@@H](OC(=O)c3cc(O)c(O)c4c3[C@H]1[C@H](O)C(=O)O4)[C@H]2OC(=O)c1cc(O)c(O)c(O)c1 (some centres undefined)	·	15	1	76*	1	100*
Cc1cc(NC(=O)c2noc3c2CCCC3)nn1Cc1ccc(Cl)cc1	-3	42	-1	-22	82*	15
COc1ccccc1Nc1ncc(C(=O)N2CCN(Cc3ccc(OC)c(OC)c3OC)CC2)c2ccccc12	1	-27	-4	-6	0	22
C/C(=N\NC(=O)c1cnccn1)c1ccc([N+](=O)[O-])cc1	·	12	1	4	0	3
COc1ccc(CC(=O)Nc2ccc(-c3cn4cccc(C)c4n3)cc2)cc1OC	2	-20	-2	-26	-1	7
CC(C)Cn1c(-c2ccc(Br)cc2)c[nH]c1=S	0	75*	0	-16	0	40
COc1ccc(C(=O)Nc2ccccc2C(=O)NC(Cc2ccc(O)cc2)C(=O)NNC(=O)c2ccc(C)cc2)cc1 (centres undefined)	-1	-72	1	57*	2	-114
COc1ccc(N(C(=O)CS(=O)CC(=O)Nc2ccc(F)cc2)C(C(=O)NC2CCCCC2)c2cccs2)cc1 (centres undefined)	-2	18	-3	61*	·	-81
Cc1ccc(N2CCN(S(=O)(=O)c3ccc4c(c3)n(C)c(=O)c(=O)n4C)CC2C)cc1 (centres undefined)	-7	-25	-2	-2	·	15
O=C(Nc1nc(COc2ccccc2)cs1)C12CC3CC(CC(C3)C1)C2	-2	58*	-5	14	-1	13
COc1ccc(-c2nn(-c3ccccc3)cc2C(=O)N/N=C/c2ccc([N+](=O)[O-])o2)cc1	0	17	-3	21	1	52*
COc1ccc(Cn2c(C)nc3oc4cc(OC)ccc4c(=O)c3c2=O)cc1	1	-48	-3	1	0	18
CN(C(=O)CSc1nnc(Nc2ccccc2)s1)c1c(N)n(Cc2ccccc2)c(=O)[nH]c1=O	8	19	0	-18	0	53*
COc1cc(/C=C2\SC(c3ccc(C)cc3)=NC2=O)ccc1O	2	-92	-19	-28	0	9
NS(=O)(=O)c1cccc(NC(=O)CSc2nc3ccccc3c(=O)n2CCCN2CCOCC2)c1	-2	-10	2	-24	1	8
COCC(C)n1c(C)cc(C(=O)CSc2ncccn2)c1C (centres undefined)	-4	-5	1	-40	0	5
O=C(N/N=C/c1ccccn1)c1ccco1	0	-43	-2	-71	0	-21
Cc1ccc(S(=O)(=O)Nc2ccccc2C(=O)Nc2nc(-c3ccc(F)cc3)cs2)cc1	-8	-59	-2	-8	1	12
Nc1cc(C(=O)c2ccccc2)ccc1[N+](=O)[O-]	0	38	-3	7	0	10
O=C(Nc1ccc(S(=O)(=O)N2CCCCCC2)cc1)c1ccc(Br)o1	-8	55*	-5	-13	6	32
COc1ccc(NC(=O)NCCCN2CCN(c3ccccc3F)CC2)cc1	·	7	2	-20	1	56*
SMILES	Mcl-1 Bim block	Calpain2 inh	TNF necrop inh	Mcl1 Bid PPI	L929 necroptosis	Mcl1 Noxa PPI
CC(C)Cn1c(N)c(C(=O)COC(=O)c2ccccc2F)c(=O)n(C)c1=O	-3	46	0	1	-1	-19
Cc1ccc(CS(=O)(=O)Cc2ccc(C(=O)NCC3CCCO3)o2)cc1 (centres undefined)	-3	-5	-3	-14	0	7
CCc1ccc(N2C(=O)Cc3c2nc(N)c(C#N)c3N)cc1	-3	-1	-3	-18	0	47
O=S(=O)(Nc1nc2ccccc2s1)c1cnc(Cl)c(Br)c1	·	34	1	6	1	12
CN(C)CCCOc1ccc(Cl)cc1Br	-4	11	0	53*	0	30
CCCCCC#CCC#CCC#CCC#CCCCC(=O)O	0	32	1	100*	5	103*
O=C(O)c1cc(N2N=C(C(F)(F)F)/C(=C/C=C/c3ccco3)C2=O)ccc1Cl	-4	-7	-1	86*	2	106*
O=C(Nc1nc2ccc([N+](=O)[O-])cc2s1)c1ccco1	-1	-58	-3	17	2	56*
COCCNC(=O)CSc1nc(N)c(NC(=O)c2ccccc2F)c(=O)[nH]1	-3	12	1	-35	1	5
COc1ccc(C=O)cc1CSc1ccccn1	·	13	-2	-54	1	2
Cc1ccc(NC(=O)CSCc2ccc(F)cc2)cc1	-7	-3	53*	-10	0	-3
Cc1cccc(OCC(=O)N(C)CCc2ccccn2)c1	0	-5	0	57*	-1	12
N#Cc1ccsc1NC(=O)CSc1ncn[nH]1	0	-16	1	-19	1	3
Cc1ccc2nc(NC(=O)CSc3nncc(=O)n3N)sc2c1	0	18	1	2	0	25
O=C(N/N=C\CCc1ccccc1)c1ccco1	-2	9	0	-9	1	4
CCCOC(=O)C1[C@H]2C(=O)N(CCCOC)C[C@]23C=C[C@H]1O3 (some centres undefined)	-2	8	-1	-8	0	59*
CCN1CCN(Cc2ccc(NC(=O)c3cc(NC(=O)c4cc(-c5ccc(OC)cc5)n[nH]4)cc(OC)c3)cc2C(F)(F)F)CC1	·	-56	-27	-29	22	-56
O=C1CS/C(=N\C(=O)N2c3ccccc3Sc3ccccc32)N1	-1	-119	-1	0	0	69*
COc1ccc(-n2c(=O)c3c4c(sc3n(CC(N)=O)c2=O)CCCCC4)cc1	·	-22	1	-15	0	-2
COc1ccc(/C=C/C(=O)NC(=S)Nc2cc([N+](=O)[O-])ccc2O)cc1OC	0	-38	-2	13	0	93*
O=C(CSc1cccc[n+]1[O-])Nc1cc2c(cc1Cl)C(=O)c1ccccc1C2=O	0	41	-10	81*	·	85*

Screens as filed in PubChem BioAssay.
